# Assay results taken from PubChem BioAssay AID540276 (National Center for Advancing Translational Sciences (NCATS), 2011).
# Screen size: about 300,000 compounds; about 5,400 (1.8%) were called active. About 28% were inconclusive and are not listed. Many of the other results were omitted from the sample, so actives are more common in it than they were. Values without a mark were called inactive. Calls follow the shape of the full dose curve; tested in HEK293 cells.
# Assay: qHTS for inhibitors of binding or entry into cells for Marburg Virus
# Conditions: Marburg virus pseudotyped entry inhibition, cell reporter; series mostly up to 37.8 µM; activity change, negative = inhibition: at the top concentration
# % is scaled to controls: 0 for no effect and ±100 for the full control effect; potency is read from the fitted curve at half-maximal effect.
Structure (SMILES),"activity change, negative = inhibition",Potency
COc1ccccc1C(=O)c1ccccc1C(=O)c1ccccc1,11.4% [at 46.1 µM],–
CCc1ccccc1NC(=S)N(CCN1CCCCCC1)Cc1ccco1,3.1% [at 46.1 µM],–
COc1ccc(CNC(=O)c2cc3c(=O)[nH]c4ccc(C)cc4c3s2)c(OC)c1,-18.7% [at 46.1 µM],–
CC(NC(=O)c1cccc(S(=O)(=O)N2CCc3ccccc3C2)c1)c1ccco1 (stereo unspecified),-28.7%,–
Cn1c(=O)c2c(nc(NCCc3ccccc3)n2Cc2ccccc2)n(C)c1=O,–,7.3 µM (active)
Cc1c(C)c2c(c(C)c1O)CC[C@@](C)(CN1CCN(c3cc(N4CCCC4)nc(N4CCCC4)n3)CC1)O2,–,10 µM (active)
Cc1ccccc1N1CC(C(=O)Nc2nnc(SCCC3OCCO3)s2)CC1=O (stereo unspecified),-24.4%,–
CS(=O)(=O)Nc1ccc(C2=NN(S(C)(=O)=O)C(c3cccs3)C2)cc1 (stereo unspecified),15.1%,–
c1ccc2c(c1)CSc1sccc1C2=C1CCNCC1,–,6.51 µM (active)
NC(CSC1(c2ccccc2)c2ccccc2-c2ccccc21)C(=O)O (stereo unspecified),12%,–
O=C(Cn1cnc2ccccc2c1=O)NNC(=O)c1ccccc1F,11.2%,–
COc1ccc(S(=O)(=O)N2CCN(CC(=O)N3c4ccccc4CC3C)CC2)cc1OC (stereo unspecified),1.43%,–
CCCCC(=O)Nc1ccccc1N1CCN(c2ccc(F)cc2)CC1,–,11.2 µM (active)
CC(NC(=O)Cn1cc(C(F)(F)F)cc(Cl)c1=O)c1ccccc1 (stereo unspecified),12.4% [at 46.1 µM],–
O=C(NNc1c2ccccc2nc2ccccc12)c1cc2ccccc2cc1O,–,3.16 µM (active)
CC(C)(C)NC(=O)NC(=O)COC(=O)Cc1ccc(Cl)cc1Cl,-0.511% [at 46.1 µM],–
CC1(C)CC(=O)c2ccc(O)cc2O1,-6.25% [at 46.1 µM],–
O=C(CSc1nnc(N2CCOCC2)n1-c1cccc(F)c1)N1CCN(c2ccccn2)CC1,-2.18%,–
CC(C)Oc1ccc(Oc2ccc(C(F)(F)F)cn2)cc1,23.2% [at 46.1 µM],–
COc1ccc(OC[C@H]2CN3[C@@H](CC[C@@H](C)[C@@H]3c3ccc(Br)cc3)C(=O)O2)cc1,-7.49% [at 14.2 µM],–
CCOc1ccc(C(=O)Nc2c3c(nn2-c2ccccc2)CS(=O)(=O)C3)cc1,-5.01%,–
CCCCOc1ccc(CSC(=N)N)cc1[N+](=O)[O-],–,14.1 µM (active)
CC(C)c1ccc(Cn2c(COc3ccccc3)nc3ccccc32)cc1,-19.3% [at 46.1 µM],–
COc1ccc(C(=O)Nc2ccccc2C(=O)N/N=C/c2ccc(O)c(OC)c2)cc1,–,0.398 µM (active)
COc1cc(CC(=O)Nc2nc(-c3ccc(F)c(F)c3)cs2)cc(OC)c1OC,–,7.94 µM (active)
COc1ccc(N2CC(NS(=O)(=O)c3ccc4ccccc4c3)CC2=O)cc1 (stereo unspecified),-21.3% [at 46.1 µM],–

Structure (SMILES),"activity change, negative = inhibition",Potency
CC1(c2ccccc2)NC(=O)N(CC(=O)Nc2cc(Cl)ccc2N2CCOCC2)C1=O (stereo unspecified),2.18%,–
Cc1ccc(S(=O)(=O)N2CCC(C(=O)N3CCCCCCC3)CC2)cc1,–,inactive
CC1=C(C(=O)NC2CC(C)(C)Cc3c2cnn3-c2ccc(C)cc2)OCCO1 (stereo unspecified),-19.3%,–
CNN/C(N=Cc1ccc([N+](=O)[O-])s1)=N\S(=O)(=O)c1cc(C)c(Cl)cc1SCc1ccccc1,-8.61%,–
COc1ccccc1CC(=O)NCCc1c[nH]c2ccccc12,-23.9% [at 46.1 µM],–
CCCn1nc(NS(=O)(=O)c2ccc(F)cc2)c2cc3ccccc3nc21,-1.54% [at 46.1 µM],–
O=[N+]([O-])c1ccc2oc(-c3cccc(O)c3)nc2c1,-25.3%,–
CC1=NN(C(=O)CCc2ccccc2O)C(O)(C(F)(F)F)C1 (stereo unspecified),0.302%,–
Cc1ccc(C)c(NC(=O)C2CCCN2C(=O)OC(C)(C)C)c1 (stereo unspecified),0%,–
COc1ccc(-n2cc(CN(C)Cc3n[nH]c(=O)[nH]3)c(-c3cccc(F)c3)n2)cc1,-18.4% [at 46.1 µM],–
CCSc1nsc(NC(=O)Nc2cccc(C(C)=O)c2)n1,–,10 µM (active)
Cc1cc(C)nc(N2CCC(C(=O)Nc3ccc4c(c3)OCCO4)CC2)n1,-25.8% [at 46.1 µM],–
COc1ccccc1S(=O)(=O)c1c(C)cc(C)[nH]c1=O,11.3% [at 46.1 µM],–
CC(=O)Nc1ccc(C(=O)/C=C/c2ccc[nH]2)cc1,18% [at 46.1 µM],–
O=C1c2ccccc2C(=O)C1C(=O)C1CC1,2.92% [at 46.1 µM],–
CCCCn1c(N)c(N(Cc2ccccc2OC)C(=O)COc2cc(C)ccc2Cl)c(=O)[nH]c1=O,-20.6%,–
CCOC(=O)c1ccc(N2C(=O)c3[nH]nc(-c4ccccc4)c3C2c2ccc(C(C)C)cc2)cc1 (stereo unspecified),-0.0996% [at 46.1 µM],–
Cc1ccc(C)c(NS(=O)(=O)c2ccc(OCC(=O)NCc3cccnc3)cc2)c1,-33.3%,–
Cc1ccc(S(=O)(=O)N2CCCC(C(=O)N3CCN(C)CC3)C2)cc1 (stereo unspecified),8.49%,–
CN(C)c1ccc(NC(=S)N(CCc2ccccc2)C2CC(=O)N(c3c(Cl)cccc3Cl)C2=O)cc1 (stereo unspecified),–,4.47 µM (active)
CN(C)CCCNC(=O)/C=C/c1ccc(OCc2c(F)cccc2Cl)cc1,–,3.98 µM (active)
O=C1COc2ccc(C(=O)COC(=O)CCOc3ccccc3)cc2N1,-20%,–
CC(C)Cn1c(=O)c2ccccc2n2c(CCC(=O)NCc3ccccn3)nnc12,22.8% [at 46.1 µM],–
CCOc1ccc(-c2nnc(-c3ccco3)o2)cc1,–,6.51 µM (active)
O=C(c1ccccc1F)N1CCC(c2nc3c(nnn3Cc3cccc(F)c3)c(=O)[nH]2)CC1,-1.86% [at 46.1 µM],–
